Results published in PubChem BioAssay AID1030 (National Center for Advancing Translational Sciences (NCATS), 2008).
The campaign covered roughly 220,000 compounds. About 16,000 (7.3%) were called active. About 25% were inconclusive and are not listed. The call rests on the fitted dose curve; in most records, active means well fitted inhibition curve with a large enough effect (not every such curve was filed as active); inconclusive means small, poorly fitted or top-dose-only effect, or another doubt; inactive means no such curve, though single readings can be large or run the other way. The entries come from a sample that favours actives as a whole.

Biological target: Aldehyde dehydrogenase 1A1 (Homo sapiens) (UniProt P00352)
Experiment: qHTS Assay for Inhibitors of Aldehyde Dehydrogenase 1 (ALDH1A1);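 on activity, negative = inhibition: plate controls were no enzyme wells and a reference inhibitor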
Details: Purified ALDH1A1, NADH fluorescence, propionaldehyde substrate; series mostly up to 75.3 µM; activity, negative = inhibition: at the top concentration
Potency means the concentration at half of the fitted maximal effect.

Aldehyde dehydrogenase 1A1 (Homo sapiens), sequence (P00352 whole entry, looked up): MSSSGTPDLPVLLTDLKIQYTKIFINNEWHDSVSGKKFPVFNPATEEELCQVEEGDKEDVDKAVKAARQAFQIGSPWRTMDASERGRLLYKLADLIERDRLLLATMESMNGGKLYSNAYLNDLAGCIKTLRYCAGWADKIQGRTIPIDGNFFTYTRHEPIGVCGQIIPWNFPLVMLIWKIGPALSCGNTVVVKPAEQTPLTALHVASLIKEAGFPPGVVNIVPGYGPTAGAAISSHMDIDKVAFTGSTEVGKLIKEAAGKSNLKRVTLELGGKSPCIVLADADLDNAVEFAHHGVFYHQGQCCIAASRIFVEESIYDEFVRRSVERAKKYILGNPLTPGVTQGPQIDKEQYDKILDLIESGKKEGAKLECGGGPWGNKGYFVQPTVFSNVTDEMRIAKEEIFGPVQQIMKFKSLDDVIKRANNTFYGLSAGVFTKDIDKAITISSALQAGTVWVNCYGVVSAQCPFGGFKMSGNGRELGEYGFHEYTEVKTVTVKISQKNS

SMILES | activity, negative = inhibition | Potency
COCCn1c(Cc2cccn2C)nnc1SCC(=O)Nc1nccs1 | -8.29% (inactive) | –
CCCCC/C=C\C[C@H](O)/C=C/C=C/C=C/[C@@H](O)CCCC(=O)O | 2% (inactive) | –
CCOC(=O)c1c(C)oc2ccc(OCC(=O)N(CC)CC)cc12 | – | 11.2 µM (active)
CC(=O)N/N=C/c1cc2c(cc1[N+](=O)[O-])OCO2 | -5.62% (inactive) | –
CCC(C)[C@@H](N)C(=O)O (stereo not given in full) | 7.63% (inactive) | –
CC1=NN(C(=O)CCCc2ccccc2)C(O)(C(F)(F)F)C1 (stereo not given) | 0.404% (inactive) | –
O=C(CSc1ccc([N+](=O)[O-])cn1)Nc1ccc(N2CCOCC2)cc1 | -1.5% (inactive) | –
Cc1coc2c(O)cc3c(c12)OC1(N2CCCCC2)C(=O)NCCCC31 (stereo not given) | – | 20 µM (active)
COC(=O)[C@@H](NC(=O)NCc1cccc(OC)c1)C(C)C | – | 10 µM (active)
CCCCNc1nc2c(c(=O)[nH]c(=O)n2C)n1CCOc1ccccc1 | 6.54% (inactive) | –
CSCCC(NC(=O)c1ccco1)C(=O)OCC(=O)Nc1ncc(Cl)c(C)c1Cl (stereo not given) | – | 22.4 µM (active)
COc1ccc(N2C(=O)C(Cc3ccccc3)NC2=S)cc1 (stereo not given) | 14.4% (inactive) | –
CC(=O)c1ccc2c(c1)OCCOCCOc1ccc(C(C)=O)cc1OCCOCCO2 | 5.45% (inactive) | –
CN(C)c1ccc(C=C2C(=O)OC3(CCCC3)OC2=O)cc1 | – | 0.251 µM (active)
O=C(/C=C/c1ccc2c(c1)OCCO2)c1ccc(O)cc1 | 4.61% (inactive) | –
O=c1cnnc(Nc2ccccc2F)[nH]1 | 9.78% (inactive) | –
Cn1c(Cc2cccc3ccccc23)nnc1SCC(=O)N1CCN(c2cccc(Cl)c2)CC1 | -8.34% (inactive) | –
CCCCNC(=O)C(=O)c1ccccc1NC(C)=O | -5.94% (inactive) | –
O=C(OCc1cc(Cl)ccc1OC(F)F)c1cccnc1 | 2.42% (inactive) | –
Cc1cc(C)n2nc(C(=O)N3CCN(Cc4ccc5c(c4)OCO5)CC3)nc2n1 | 5.33% (inactive) | –
CSc1ccc(/C=N/N2CCN(Cc3ccccc3Cl)CC2)cc1 | 3.55% (inactive) | –
CC(C)OC(=O)CN1CCN(c2ccc(Cl)cc2)CC1 | -2.07% (inactive) | –
Nc1nc2c(ncn2[C@@H]2O[C@H](COP(=O)(O)OP(=O)(O)OP(=O)(O)O)[C@@H](O)C2O)c(=O)[nH]1 (stereo not given in full) | 4.41% (inactive) | –
CCCCNc1nc2c(c(=O)n(C)c(=O)n2C)n1Cc1cccc(OC)c1 | 3.24% (inactive) | –

SMILES | activity, negative = inhibition | Potency
C=CCn1c2ccccc2c2nnc(SCc3[nH]c(=O)[nH]c3C(=O)CCCCC(=O)OCC)nc21 | – | 10 µM (active)
CN1CCN(NC(=O)c2ccc(S(=O)(=O)N3CCCCCC3)cc2)CC1 | -2.19% (inactive) | –
Cc1[nH]c2c(C(=O)N3CCCC(CCC(=O)NCc4ccccc4F)C3)cccc2c1C (stereo not given) | -12.1% (inactive) | –
Cc1ccc(CN2CCC(N3CCC(C(=O)NCC4CCCO4)CC3)CC2)o1 (stereo not given) | -0.497% (inactive) | –
CCOC(=O)c1ccc(NC(=O)c2cc(=O)[nH]c3ccccc23)cc1 | -6.06% (inactive) | –
S=c1[nH]nc(Nc2ccccc2)s1 | – | 6.31 µM (active)
Cc1cc(C(=O)OCC(=O)NCc2ccco2)c(C)n1-c1ccccc1 | -9.68% (inactive) | –
COc1ccc(C(=O)OCC(=O)NCC2CCCCC2)cc1S(=O)(=O)N1CCCc2ccccc21 | – | 20 µM (active)
CC(=O)NC1=NN(C(C)=O)C(C)(CCS(=O)(=O)c2ccc(Cl)c(Cl)c2)S1 (stereo not given) | -5.25% (inactive) | –
COCc1c(N)c(C)nc(Cl)c1C#N | -6.47% (inactive) | –
CN(Cc1nc2ccc(F)cc2[nH]1)Cc1nc(CC2CC2)no1 | -1.51% (inactive) | –
COc1ccc(CCNC(=O)CSc2nnc3ccc(-c4ccncc4)nn23)cc1 | 7.74% (inactive) | –
COc1ccc(CCc2nnc(CCC(=O)NCc3cnn(-c4ccccc4C)c3)o2)cc1 | -13.3% (inactive) | –
CCSC1=NCCN1S(=O)(=O)c1ccc(F)cc1 | -7.78% (inactive) | –
COc1ccc(NC(=O)c2sc(N)nc2-c2ccccc2)cc1 | 7.79% (inactive) | –
Cc1cccc(C)c1NC(=O)CNC(=O)Cc1ccc(Br)cc1 | 7.71% (inactive) | –
O=C(CSc1nc(C2CC2)nc2ccccc12)Nc1ccc2c(c1)OCCO2 | 3.13% (inactive) | –
CCOc1ccc2nc(NC(=O)CSc3nc4c(c(=O)n(C)c(=O)n4C)n3CC)sc2c1 | -1.29% (inactive) | –
COC(=O)c1ccc(NC(=S)NN2CCOCC2)cc1 | -0.42% (inactive) | –
O=C(NNC(=O)c1ccc(Cl)cc1Cl)c1cccs1 | 7.06% (inactive) | –
COC(=O)c1cc(C(=O)OC)cc(N2C(=O)CC(N3CCN(c4ccccc4)CC3)C2=O)c1 (stereo not given) | – | 31.6 µM (active)
Cc1cc(C(F)(F)F)c(C#N)c(SCC(=O)NC2CC2)n1 | 10.4% (inactive) | –
CN(C)CCOc1ccc(Cl)cc1C(C)(C)C | -3.7% (inactive) | –
COc1ccc(/C=C(\C#N)C(=O)NCCCn2ccnc2)cc1 | -1.14% (inactive) | –

SMILES | activity, negative = inhibition | Potency
COc1ccc(CCNC(=O)Cn2c(=O)n(CC3CCCO3)c(=O)c3ccccc32)cc1OC (stereo not given) | 0.6% (inactive) | –
O=C(O)CS/C(=C\c1ccc(F)cc1)c1nc2ccccc2s1 | 9.19% (inactive) | –
O=C(/C=C/c1ccc(N2CCOCC2)cc1)c1ccccc1 | – | 31.6 µM (active)
O=C(N1CCCC1)C12CC3CC(C1)CC(C(=O)N1CCCC1)(C3)C2 | -2.48% (inactive) | –
CC1CC(=O)Nc2ccccc2N1S(=O)(=O)c1cccs1 (stereo not given) | 6.68% (inactive) | –
COc1cccc(NC(=O)COC(=O)CCOc2ccccc2OC)c1 | 5.12% (inactive) | –
CC1(C)O[C@@H]2C[C@@H]3[C@H]4C[C@@H](F)C5=CC(=O)C=C[C@]5(C)[C@@]4(F)[C@@H](O)C[C@]3(C)[C@]2(C(=O)CO)O1 | 12.1% (inactive) | –
COc1cc(C(=O)N(Cc2ccc(N(C)C)cc2)C2CCS(=O)(=O)C2)cc(OC)c1OC (stereo not given) | -4.2% (inactive) | –
CCCCOc1ccc(C(=O)NN2CCN(C)CC2)cc1 | -0.966% (inactive) | –
Cc1cccc(N(CC(=O)N2CCOCC2)S(C)(=O)=O)c1 | -2.38% (inactive) | –
COc1cccc(OCCCN2CCCCCC2)c1 | – | 14.1 µM (active)
CCC(C(=O)Nc1ccc(C(C)C)cc1)c1ccccc1 (stereo not given) | -0.407% (inactive) | –
O=C(N/N=C/c1cc([N+](=O)[O-])ccc1O)/C(=C\c1cccs1)NC(=O)c1ccccc1 | -3.97% (inactive) | –
S=c1[nH]nc(SCc2ccccc2Cl)c2[nH]cnc12 | – | 0.0316 µM (active)
C/C(=N/N1CCN(Cc2cccc3ccccc23)CC1)c1cccnc1 | -6.86% (inactive) | –
CCOC(=O)C1=C(NC(=S)NC(=O)c2ccccc2)c2ccccc2CC1(C)C | – | 20 µM (active)
NS(=O)(=O)c1ccc(NC(=O)COC(=O)CCc2c[nH]c3ccccc23)cc1 | -1.24% (inactive) | –
COC(=O)c1sc(=S)n(-c2ccc(Cl)cc2)c1C | -15.1% (inactive) | –
CSc1ncccc1C(=O)NC1CCCCCC1 | -8.2% (inactive) | –
O=[N+]([O-])c1ccc(Sc2n[nH]c(-c3ccco3)n2)nc1 | 5.62% (inactive) | –
O=C(N/N=C/c1coc2ccccc2c1=O)c1cc2ccccc2o1 | – | 10 µM (active)
O=C(N/N=C1\CCSC1)c1cc(Cl)ccc1O | 5.93% (inactive) | –
OCC1(CCOc2ccccc2)CCN(Cc2cn[nH]c2-c2ccccc2)CC1 | 2.48% (inactive) | –
Cc1ccc(C(NC(=O)N2CCCC2)C(Cl)(Cl)Cl)cc1F (stereo not given) | 8.02% (inactive) | –

SMILES | activity, negative = inhibition | Potency
COc1ccc(OC)c(S(=O)(=O)Nc2cccc(-c3ccc4nncn4n3)c2)c1 | 0.157% (inactive) | –
C=CCC1(CC=C)CCCN1C(=O)CC1C(=O)NCCN1Cc1ccccc1OC (stereo not given) | -3.44% (inactive) | –
O=C(CC1NCCNC1=O)Nc1ccc(Oc2ccccc2)cc1 (stereo not given) | – | 20 µM (active)
COc1cc(NS(=O)(=O)c2ccc(NC(=O)CN3C(=O)c4ccccc4C3=O)cc2)ncn1 | 5.24% (inactive) | –
O=C(Nc1cccc2ncccc12)C(Cl)(Cl)Cl | 3.17% (inactive) | –
CCCCOC(=O)c1ccc(N2C(=O)CC(N3CCN(C/C=C/c4ccccc4)CC3)C2=O)cc1 (stereo not given) | – | 12.6 µM (active)
CN1CCN(C(=O)C2C3C=CC(C3)C2C(=O)O)CC1 (stereo not given) | 14.6% (inactive) | –
CCc1nc2sc(C(=O)O)c(N)c2c2c1CCCC2 | 5.87% (inactive) | –
CCCCNC(=O)C1CCC(CNS(=O)(=O)c2ccc(NC(C)=O)cc2)CC1 (stereo not given) | 2.05% (inactive) | –
CNC(=O)c1[nH]cnc1C(=O)N[C@@H](CC(C)C)C(=O)OCc1ccccc1 | 4.76% (inactive) | –
Cc1cccc(C)c1NC(=O)C1(C)c2cccc[n+]2CC(=O)N1Cc1cccs1 (stereo not given) | 15.2% (inactive) | –
Cc1ccc(N=C2NC(=O)/C(=C/C=C/c3ccco3)S2)cc1C | – | 7.94 µM (active)
C=CCn1c(COc2ccccc2C)nnc1SCC(=O)O | -4.73% (inactive) | –
c1ccc(CN2CCC(N=C3NN=C(c4ccc5c(c4)OCCO5)CS3)CC2)cc1 | -9.87% (inactive) | –
CCCCC(CC)CNC(=O)CCCCn1c(=O)[nH]c2ccsc2c1=O (stereo not given) | 0.924% (inactive) | –
C=CCn1c(COc2ccccc2)nnc1SCC(=O)NCC(=O)OCC | 8.67% (inactive) | –
O=C(CNS(=O)(=O)c1cccc(C(F)(F)F)c1)Nc1ccccc1F | – | 31.6 µM (active)
O=C(CNC(=O)COc1ccccc1)NCCc1ccccn1 | 5.5% (inactive) | –
COc1ccc(-c2nn(-c3ccccc3)cc2/C=C\C(=O)Nc2ccc(C(=O)O)cc2)cc1 | -6.04% (inactive) | –
COc1ccccc1N1CCN(C(=O)c2ccc(Cl)c(S(=O)(=O)N3CCCC3)c2)CC1 | 0.0267% (inactive) | –
O=C(O)/C=C\C(=O)Nc1ccc(OCc2ccccc2)cc1 | – | 25.1 µM (active)
CSc1c(SCc2ccccc2)cnn(Cc2ccccc2)c1=O | – | 11.2 µM (active)
Cc1ccc(S(=O)(=O)NCC(=O)OCC(=O)N2CCc3ccccc32)cc1 | 0.157% (inactive) | –
